Experimental data as given in ChEMBL document CHEMBL1157539, “Thousands of chemical starting points for antimalarial lead identification” (Nature, 2010).

Key:
Type in all cases: functional
Plasmodium falciparum [1] = assay: GSK_TCMDC: Inhibition of Plasmodium falciparum 3D7 in whole red blood cells, using parasite LDH activity as an index of growth. Test compounds present at 2uM
Plasmodium falciparum [2] = assay: GSK_TCMDC: Inhibition of Plasmodium falciparum Dd2 in whole red blood cells, using parasite LDH activity as an index of growth. Test compounds present at 2uM
HepG2 = assay: GSK_TCMDC: Percent inhibition of human HepG2 cell line. Test compounds present at 10uM.

Row | SMILES | Inhibition (Plasmodium falciparum [1]) | Inhibition (Plasmodium falciparum [2]) | Inhibition (HepG2)
1 | CC1(C)[C@H]2CC[C@@H](CNc3nc(NCCc4c[nH]cn4)nc(Nc4ccc(Oc5ccccc5)cc4)n3)[C@@H]1C2 | 99% | 86% | 2%
2 | COc1ccc2nccc(N3CCC(CCNCc4cc5c(cn4)OCCO5)CC3)c2c1.Cl | 100% | 99% | 26%
3 | O=C(/C=C/c1ccc(Cl)c(Cl)c1)NCCCCCN1CCC(c2cn[nH]c2-c2ccccc2)CC1 | 85% | 0% | 28%
4 | CCOC(=O)c1cccc(NC(=N)Nc2nc(C)cc(NCCc3ccccc3)n2)c1 | 100% | 72% | 21%
5 | O=C(O)C(F)(F)F.OCC1CCN(Cc2ccc(-c3cccc(-c4nc5cc(F)ccc5[nH]4)c3)cc2)CC1 | 100% | 25% | 14%
6 | COc1ccc(C(=O)C2CCN(CCCCNC(=O)c3ccc(NC(=O)c4ccc(Cl)cc4)cc3)CC2)c(OC)c1 | 98% | 13% | 47%
7 | Fc1cc(Cl)ccc1Nc1ccnc2cc(-c3ccc(CN4CCCCC4)o3)ccc12 | 100% | 99% | 16%
8 | O=c1cc(NCCCN(Cc2ccccc2)Cc2ccccc2)[nH]c2ccccc12 | 100% | 93% | 7%
9 | O=C(Nc1cccc(-c2ccc(-c3nc4ccccc4[nH]3)cc2)c1)Nc1ccc(F)c(F)c1F | 100% | 38% | 45%
10 | Cc1cc(=O)c(-c2ccc(Oc3ccc(C(F)(F)F)cc3)cc2)c(C)n1O | 94% | 78% | 18%
11 | Cc1ccccc1C1CCN(c2ccc(NC(=O)c3ccc(Cl)nc3)cc2)CC1.O=C(O)C(F)(F)F | 92% | 82% | 43%
12 | CCCCCCCCNCCCSCCCNCCCCCCCC.Cl | 97% | 47% | 63%
13 | O=C(NCCCCNCC(Cc1cccc([O-])c1)c1ccccc1)c1ccc(NC(=O)c2ccc(Cl)cc2)cc1.[Na+] (stereo unspecified) | 96% | 1% | 0%
14 | CN(C)CCOc1ccc(-c2cc(-c3ccnc(N)n3)c(-c3ccc(Cl)c(O)c3)o2)cc1 | 100% | 91% | 14%
15 | Nc1ncc(-c2cc3ccccc3o2)c(N)n1 | 81% | 2% | 0%
16 | Cc1nc(-c2nc(NCCc3cnccn3)ncc2-c2ccsc2)sc1C | 98% | 40% | 0%
17 | Cn1cnc(CCNC(=O)c2ccc(-c3cccc(-c4nc5ccccc5[nH]4)c3)cc2)c1 | 93% | 14% | 1%
18 | Cc1ccccc1CN1CCCN(Cc2ccc(C(=O)Nc3ccc(C(C)(C)C)cc3)cc2)CC1.O=C(O)C(F)(F)F | 89% | 5% | 52%
19 | O=C(O)C(F)(F)F.c1cc(-c2ccc(CN3CCCCC3)cc2)cc(-c2nc3ccccc3[nH]2)c1 | 100% | 79% | 39%
20 | CCn1ccc2c(N3CCCCS3(=O)=O)cc(C(=O)N[C@@H](Cc3ccccc3)[C@H](O)CNC(C)(C)CCCC(C)C)cc21 | 96% | 98% | 23%
21 | CCCCCCCCCN(CCC)C(=O)[C@@H]1OC(C(=O)OC(c2ccccc2)c2ccccc2)=C[C@H](NC(=O)OC(C)(C)C)[C@H]1NC(C)=O | 91% | 49% | 0%
22 | CN1CCN(c2ccnc3cc4c(cc23)N(C(=O)Nc2ccc(-c3ccncc3)c3ccccc23)CC4)CC1.Cl | 100% | 97% | 10%
23 | CC1(C)N=C(N)N=C(N)N1c1ccc(Cl)cc1.O=C(O)c1cc2ccccc2c(Cc2c(O)c(C(=O)O)cc3ccccc23)c1O | 95% | 4% | 42%
24 | O=C(C=Cc1ccc(Cl)c(Cl)c1)NCCCCCN1CCC(CCNC(=O)/C=C/c2ccccc2)CC1 | 97% | 1% | 25%
25 | O=C(Nc1ccnc(N2CCCN(Cc3cccc(O)c3)CC2)c1)c1ccc(F)cc1.O=C(O)C(F)(F)F | 90% | 3% | 12%
26 | O=C(Nc1ccc(N2CCN(C(=O)/C=C/c3ccccc3)CC2)c(Cl)c1)c1ccc([N+](=O)[O-])o1 | 97% | 90% | 98%
27 | O=C(O)C(F)(F)F.c1ccc(CCNCc2cccc(-c3ccccc3CNCc3ccc4c(c3)OCO4)c2)nc1 | 90% | 80% | 41%
